From PubChem BioAssay (NCI)
About 83,000 compounds went through this panel and 20% of them were active in at least one assay; those are over-represented in the sample as a whole.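 Treatment: one concentration, 48 hours, 96-well format. Scoring: percent growth, with anything below 10 considered active.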 Calls of active or inactive are those of the source.

test system: HL-60(TB) leukemia; assay: NCI-60 one-dose screen, 48 h (100 = growth as untreated, 0 = no growth, -100 = all killed); conditions: 10 µM unless noted

SMILES	growth
C=C1C(=O)O[C@H]2[C@H]1CC/C(CNC(=O)/C=C/c1cccc(OC)c1)=C\CC[C@@]1(C)O[C@@H]21	-35.4% (active)
Fc1ccc(-c2nnc(/C=C/c3cn(-c4ccccc4)nc3-c3ccccc3)o2)cc1	94.2% (inactive)
COc1cc2ncnc(Nc3ccc(OCc4cccc(F)c4)c(Cl)c3)c2cc1NC(=O)C1CCCC1	99% (inactive)
COCCN(C(=O)Cc1cccs1)C(C(=O)NCc1ccc(OC)cc1)c1ccc(C(C)C)cc1 (centres undefined)	105% (inactive)
Oc1cccc2ccc(N/N=C/c3cc(CN4CCCCC4)c(O)c4ncccc34)nc12	-12.1% (active)
CCn1cc(C(=O)O)c(=O)c2cnc(N3CCCC3)nc21	75.9% (inactive)
CC(C)C1=CC2=C(C=O)C[C@@H]3[C@](C)(CCC[C@@]3(C)C(=O)OCC#CCN3CCCC3)[C@H]2CC1	54.5% (inactive)
CN(C)CCCN1c2nc3ccccc3cc2Sc2cc3ccccc3nc21	43.9% (inactive)
COc1ccc(Nc2cc(NC(=O)CNc3cc(OC)c(Cl)c(OC)c3Cl)ncn2)cc1	75.1% (inactive)
